GLD-1 TGE inh = GLD-1-TGE RNA interaction inhibition (C. elegans). Q17339. purified GLD-1 + fluorescein TGE RNA, fluorescence polarization. inhibition, % at 5.96 µM. 320,000 tested, 0.44% active;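 active = percent inhibition above a per-plate cutoff, the plate mean of test compounds plus 3 SD, cut at about 30% in these data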
MCL1 BIM primary = MCL1-BIM-BH3 interaction inhibition (human) | GST-MCL1 / FITC-Bim-BH3 fluorescence polarization | inhibition, % at 10.9 µM | 320,000 tested, 0.68% active | AID 2057;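 active = inhibition above the mean inhibition of all tested compounds plus 3 SD, set per campaign, cut at about 40% in these data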;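 note: higher means more loss of mP so more displacement of Bim peptide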
Target sequence (Q07820 whole entry, looked up): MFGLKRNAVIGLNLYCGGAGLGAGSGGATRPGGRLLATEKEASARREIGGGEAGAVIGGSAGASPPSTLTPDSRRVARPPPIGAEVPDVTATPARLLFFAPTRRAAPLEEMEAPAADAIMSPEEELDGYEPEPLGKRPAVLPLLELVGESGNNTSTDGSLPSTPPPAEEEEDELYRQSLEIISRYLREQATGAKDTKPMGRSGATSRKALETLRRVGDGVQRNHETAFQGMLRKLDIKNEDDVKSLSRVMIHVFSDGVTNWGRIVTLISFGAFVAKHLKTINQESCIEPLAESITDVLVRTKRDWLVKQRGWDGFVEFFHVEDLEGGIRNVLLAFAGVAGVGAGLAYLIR
Mcl1-Noxa inh = disrupts binding of human Mcl-1 to Noxa peptide | AID 1022 | TR-FRET Mcl-1/Noxa peptide binding, 2 h | Q07820 | 220,000 tested, 1.5% active | inhibition, % at 21.7 µM;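 active = compounds that cut the protein-peptide binding signal by more than 50% relative to plate controls in a single-dose test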;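 note: His-tagged Mcl-1 with rhodamine Noxa BH3 peptide and terbium anti-His antibody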
BCLXL inh = inhibitors of human Bcl-xL; inhibition, % at 10.9 µM; GST-Bcl-xL / FITC-Bim BH3 peptide fluorescence polarization; 320,000 tested, 0.7% active; Q07817;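 active = inhibition above the mean of all tested compounds plus 3 SD, cutoff set per campaign, cut at about 30% in these data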;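 note: inhibitors lower millipolarization by displacing the labeled peptide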
Mcl1-Bid inh = Mcl-1/Bid interaction inhibition | TR-FRET Mcl-1/Bid-Dy647 peptide binding, 1536-well | inhibition, % at 21.7 µM | 220,000 tested, 0.97% active | Q07820;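 active = compounds that cut the binding signal by more than half at the single screening dose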;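 note: His-tagged Mcl-1 with europium anti-His antibody binding Bid BH3 peptide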
Bim-Mcl-1 = disrupts Bim peptide binding to human Mcl-1; Q07820; Bead-based flow cytometry, Bim peptide-Mcl-1 binding; inhibition, % at 10 µM; 190,000 tested, 0.1% active; AID 1009; in the data active = inhibition above about 40%
BCLXL inh confirm = counter-screen for MCL1 inhibitors: confirmation of human Bcl-xL inhibitors; shares compounds with MCL1 BIM primary; inhibition, % at 10.9 µM; AID 2166; GST-Bcl-xL / FITC-Bim BH3 peptide FP binding; 1,700 tested, 54% active;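 active = inhibition above a cutoff equal to the mean inhibition of all tested compounds plus 3 SD, cut at about 30% in these data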
MCL1 BIM confirm = confirmation of human MCL1 and BIM-BH3 interaction inhibitors | shares compounds with MCL1 BIM primary | GST-MCL1 / FITC-Bim-BH3 fluorescence polarization | inhibition, % at 10.9 µM | 1,700 tested, 61% active;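 active = inhibition above the average of all tested compounds plus 3 SD, cut at about 40% in these data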
A number is an active result; – = inactive; · = no result given; + = active, no number. Only some compounds are listed: those with a hit (about 2.3% of all), similar ones and a draw of the others.

SMILES	GLD-1 TGE inh	MCL1 BIM primary	Mcl1-Noxa inh	BCLXL inh	Mcl1-Bid inh	Bim-Mcl-1	BCLXL inh confirm	MCL1 BIM confirm
COc1cccc(C(=O)/C=C/Nc2cccc(O)c2)c1	–	94	–	86	–	–	–	–
CC1OC2(C)OC(=N)C1(C#N)C(C#N)(C#N)C2c1ccccc1 (configuration not stated)	66	87	–	55	–	–	–	–
Cc1c2ccccc2nc2c(F)c(NC(C)C)c(F)c(F)c12	119.2	139.0	–	122.3	–	–	130.9	150.6
O=C(COC(=O)c1ccc([N+](=O)[O-])cc1)Nc1ccccc1C(=O)NC1CC1	–	·	·	·	·	·	·	·
COc1ccccc1N1CCN(CC(=O)Nc2ccc(-n3cnnn3)cc2)CC1	–	–	–	–	–	–	·	·
C/C=C/c1ccc(OCc2cc(=O)n3cc(C)ccc3n2)c(OC)c1	–	–	–	–	–	·	·	·
SC(COCc1ccccc1)CN1CCN(Cc2ccc3c(c2)OCO3)CC1 (configuration not stated)	–	–	–	–	–	–	·	·
CC(C)=CCc1c(O)c(CC=C(C)C)c2c(c1O)-c1cc(O)c(O)cc1CC2	–	55.2	·	–	·	·	40.8	75.8
Nc1c(C(=O)N/N=C/c2cccnc2)oc2nc(-c3ccccc3)cc(-c3ccco3)c12	–	–	–	–	–	·	·	·
CCCC(=O)Nc1cc(C(=O)N(C)CC(OC)OC)ccc1S(=O)(=O)c1ccc(C)cc1	–	–	·	–	·	·	·	·
CC(C)CNc1c(N)n(CC(C)C)c(=O)[nH]c1=O	·	·	–	·	–	–	·	·
O=C(O)c1ccc(Cl)cc1Nc1nc2cc(Cl)ccc2o1	–	–	·	–	·	·	·	·
Cc1[nH]c2ccccc2c1C(=O)CSc1nnc(C2CC2)o1	–	–	·	–	·	·	·	·
Clc1ccccc1-c1ccc(CN2CCN(c3ccccc3)CC2)o1	–	133	–	–	–	–	–	–
CC(=O)Nc1cccc(-c2csc(Nc3ncccn3)n2)c1	·	·	–	·	–	–	·	·
CCCn1c(SCC(=O)c2[nH]c(C)c(C(C)=O)c2C)n[nH]c1=O	–	–	–	–	–	·	·	·
COC(=O)CCCCC1SCC(NC(=O)OC)C1NC(=O)OC (configuration not stated)	–	49	–	–	–	–	–	–
Cc1ccc(-n2c(SCC(=O)N(C)C)nnc2-c2ccco2)cc1	–	–	·	–	·	·	·	·
O=C(OCC(=O)N1CCN(C(=O)c2ccco2)CC1)c1cccc(S(=O)(=O)N2CCc3ccccc32)c1	–	–	–	–	–	–	·	·
O=[N+]([O-])c1cccc(C(=S)N2CCN(c3ccc(F)cc3)CC2)c1	–	51	–	38	–	–	–	–
Cc1cc(-c2ccco2)c(C#N)c2nc3ccccc3n12	–	128	·	85	·	–	127	173
CCCS(=O)(=O)c1cn2cccc(N)c2c1S(=O)(=O)CCC	86	102	–	98	–	–	–	–
O=C(O)/C=C/C(=O)NCc1ccccn1	36	50	–	52	–	–	48	52
CN1C(=O)c2cccc3c(N(C)C)ccc(c23)C1=O	–	89	·	75	·	·	31	–
N#Cc1ccc(N/N=C/c2ccccc2)c([N+](=O)[O-])c1	–	–	–	–	–	–	·	·
CCOC(=O)N1CCN(C(=O)c2ccc3c(SCC(=O)O)c4c(nc3c2)CCCC4)CC1	–	–	–	–	–	–	·	·
CC(=O)N/N=C/c1cc(C(C)C)cc(/C=N/NC(C)=O)c1O	143	100	–	93	–	–	92	101
COC(=O)c1ccccc1NC(=O)CNCCc1ccc(OC)c(OC)c1	–	–	·	–	·	·	·	·
CC(C)(C)OC(=O)NCCCCC1=CC2=CC(=O)C(C)(OC(=O)c3ccco3)C(=O)C2=CO1 (configuration not stated)	49	61	·	–	·	·	–	–
O=c1[nH]n2c(=O)c3c([nH]c2c1N=Nc1cccc(Cl)c1)CCC3	–	42	58	–	–	–	–	–
